Source: PubChem BioAssay AID1347416 (National Center for Advancing Translational Sciences (NCATS), 2020)
Screen size: about 4,100 compounds; about 1,600 (39%) were called active. About 25% were inconclusive and are not listed. This is one part of the list. Values without a mark were called inactive. Calls follow the shape of the dose curve; as a rule, active = well fitted inhibition curve with a large enough effect; inconclusive = small, poorly fitted or top-dose-only effect; inactive = no such curve, though single readings can be large or run the other way.

experiment: qHTS Validation assay for Inhibitors of Plasmodium falciparum Dd2 growth in vitro; also: nearly all actives have a fitted effect of over 70% in size; details: P. falciparum Dd2 in RBCs, SYBR Green growth, 72 h; series mostly up to 28.7 µM; activity change, negative = inhibition: at the top concentration
Excerpt: Malaria, a parasitic disease spread to humans through the bite of a Plasmodium infected Anopheles mosquito, continues to be a global health burden affecting millions of people, with an estimated 228 million cases and 405,000 deaths in 2018. Concerns about safety and limitations of current antimalarial treatments strongly emphasize the need to develop new therapeutic options. The scarce number of chemotypes and validated drug targets with efficacy against the liver stage, have hindered development of new antimalarials. To address this, a chemoprophylactic drug discovery effort was conducted through a combined phenotypic high-throughput asexual blood stage and liver stage screen, providing a robust foundation to identify liver-stage active lead chemotypes. Compounds were initially screened against Plasmodium falciparum Dd2 strain parasites using a in vitro SYBRGreen-1 based 72 hr proliferation assay to identify novel chemotypes to advance to liver stage assays. NIH/NCATS Early Translation Branch Assay Submitter (PI): Anton Simeonov Ph.D.
[…] Assay Protocol: PROTOCOL TABLE (as described by Inglese et al., 2007) SEQUENCE No. (e.g., 1, 2, 3, etc.); PARAMETER (e.g., Cells, Incubation, Reagent, etc.); VALUE; DESCRIPTION SEQUENCE, Parameter, Description 1; Reagent; 3 uL complete malaria growth medium, 1536 TC treated Black clear bottom plate 2; Controls; 23 nL positive control artesunate (300 nM final) to column 1; Neutral control DMSO to columns 2-4 3; Compound; 23 nL of compounds in dose response concentration (29 uM to 0.5 nM final) 4; Reagent; 5 uL malaria infected red blood cells (2.5% hematocrit final, 0.3% parasitemia 5; Time; 72 hours at 37C (5% O2, 5% CO2, 90% N2; 95% Rh) 6; Reagent; 2 uL lysis buffer/SYBRGreen-1, 25 sec shake immediately following dispense 7; Time; ~16 hours at 37C (5% O2, 5% CO2, 90% N2; 95% Rh) 8; Detector; EnVision (PerkinElmer) bottom read at 485/14nm excitation and 535/25 nm emission NOTES (numbers refer to sequence above): 1; Complete Malaria Growth Media: 1X RPMI-1640 w/L-glutamine, 5.5g/L Albumax II, 367 uM Hypoxanthine, 25 mM HEPES, 0.25% Sodium Bicarbonate, 35 uM Gentamicin sulfate 2; Controls were added using the Kalypsis Pintool (Wako USA) equipped with 1536 pinhead 3; Compounds were added in a 7-point, titration with a high final concentration of 29 uM by Pintool from seven inter-plate titrations of library plates and two DMSO control plates at the beginning and end (see Yasgar et al., 2008). 4; Red blood cells infected with Plasmodium falciparum Dd2 parasites were used. 6; Lysis buffer: 20 mM Tris-HCl, 10 mM EDTA, 0.16% Saponin, 1.6% Triton-X, 10X SYBR Green. REFERENCE: Inglese J, Shamu CE, Guy RK. 2007. Reporting data from high-throughput screening of small-molecule libraries. Nat Chem Biol. doi:10.1038/nchembio0807-438 Yasgar A, Shinn P, Jadhav A, Auld D, Michael S, Zheng W, Austin CP, Inglese J, Simeonov A. 2008. Compound Management for Quantitative High-Throughput Screening. J Lab Autom 13:79-89. doi:10.1016/j.jala.2007.12.004
% is scaled to controls: 0 for no effect and ±100 for the full control effect; potency is read from the fitted curve at half-maximal effect.

SMILES	Potency	activity change, negative = inhibition
CCOC(=O)c1c(C)[nH]c(C)c1S(=O)(=O)N1CCCC(C(=O)N2CCN(c3cc(C)ccc3C)CC2)C1 (stereo not given)		-90.8%
CCCOc1cccc(C2c3c(oc4cc(C)c(C)cc4c3=O)C(=O)N2CCCN2CCOCC2)c1 (stereo not given)	13.3 µM (active)	
CC(C)c1ccc(OCc2ccc(C(=O)O)o2)cc1		-2.28%
COc1ccc(NC(=O)c2c(C)oc3ccc(O)c(CN4CCCC(C)C4)c23)cc1Cl (stereo not given)	0.944 µM (active)	
Cc1ccc(-n2ncc(C(=O)N3CCN(c4cc(Cl)ccc4C)CC3)c2C2CCN(C(=O)OC(C)(C)C)CC2)cc1	8.41 µM (active)	
COc1ccc(C(C(=O)Nc2ccc(C(C)C)cc2)N(Cc2ccco2)C(=O)CC2NC(=O)NC2=O)cc1 (stereo not given)	6.68 µM (active)	
Cc1ccc(Cl)cc1N1CCN(C(=O)c2ccc3c(c2)N(Cc2ccccc2F)C(=O)c2ccccc2S3(=O)=O)CC1	5.31 µM (active)	
CN(CC1CCOCC1)S(=O)(=O)c1ccc(F)c(Cl)c1		28.6%
CCOC(=O)C(C)/C(C)=N/NC(N)=S (stereo not given)	2.66 µM (active)	
CNC(=O)[C@H]1C[C@H](Oc2ccccc2)CN1Cc1c[nH]c2ccc(OC)cc12		-11.3%
Cc1ccc(CNC(=O)N2CCCCCNC(=O)CC2c2ccccc2)cc1 (stereo not given)		0%
O=C1c2ccccc2C2=Nc3ccccc3SC(c3ccccc3F)C12 (stereo not given)	4.73 µM (active)	
CC1(C)Cc2c(c(N3CCOCC3)nc3snc(Br)c23)CO1	0.299 µM (active)	
O=[S+]([O-])(NCC1CN(Cc2ccc(O)cc2)CC12CN(c1ccccc1)C2)c1ccccc1 (stereo not given)	6.68 µM (active)	
CCc1c(C)[nH]c2ccccc2c1=O	10.6 µM (active)	
O=C(NCc1ccc(F)cc1)C1(CCO)CC12CCOCC2 (stereo not given)		10.9%
COc1cc(NC(=O)Cn2c(N(C)Cc3ccccc3)nc(C)cc2=O)cc(OC)c1		-19.9%
CCOCCCn1c(=N)c(C(=O)NCc2cccnc2)cc2c(=O)n3ccccc3nc21		35.7%
CCOc1ccc2nc(N3CCN(C(=O)C(C)C)CC3)sc2c1		-11.4%
O=C(CN1CCN(C(=O)c2ccco2)CC1)Nc1cc(C(F)(F)F)ccc1Cl	7.5 µM (active)	
COc1ccc(CN[C@@H]2C=C[C@@H](c3c(C)nn(-c4ccc(OC)cc4)c3C)C2)cc1	4.85 µM (active)	
Cc1nn(C)cc1CN1CCC(O)(c2ccccc2)[C@H](N2CCCC2)C1 (stereo not given in full)		-28.5%
Cc1nc2sc(C(=O)Nc3ccc(F)cc3)c(N)c2c(-c2ccc(Br)cc2)c1C(=O)Nc1ccc(Cl)cc1	8.41 µM (active)	

SMILES	Potency	activity change, negative = inhibition
Cc1c(O)c(CN2CCCC2)cc2c1oc(=O)c1ccccc12	2.66 µM (active)	
CC(C)(C)CC(=O)N1CCC(N2C(=O)CCC2C(=O)NCc2ccccc2)CC1 (stereo not given)		12.3%
Cc1ccc(C2Cn3nnc(-c4noc(CNC(=O)c5ccccc5)n4)c3CO2)cc1 (stereo not given)		2.54%
Oc1ccc(Br)cc1Cn1nnc2ccccc21		-20.1%
O=S(=O)(c1ccc(Cl)cc1)N1CCN(Cc2ccc(O)c3ncccc23)CC1	13.3 µM (active)	
Cc1ccc(C2Cn3nnc(-c4noc(-c5nn(C)c6ccccc56)n4)c3CO2)cc1 (stereo not given)		-11.5%
CC1Cc2nc(SCC(=O)Nc3ccc4c(c3)OCO4)n(-c3ccc(F)cc3)c(=O)c2S1 (stereo not given)	2.99 µM (active)	
O=C(Nc1ccccc1)c1cc2c(-c3ccccc3)nn(-c3ccccc3)c2s1	3.35 µM (active)	
Cc1c(O)c(CN2CCCCC2)cc2c1oc(=O)c1ccccc12	0.75 µM (active)	
COc1cc(OC)cc(C(=O)N2CCC(c3nc(C4CCOC4)no3)CC2)c1 (stereo not given)		12.6%
CN(C)Cc1c(O)ccc2oc(Cc3ccccc3)cc12	0.422 µM (active)	
N#CC1CCN(C(=O)c2nc(-c3cccc(C(F)(F)F)c3)c3cnccn23)CC1	16.8 µM (active)	
CN(c1ccccc1)c1cc(=O)c2ccnc(-c3ccccc3O)c2o1		-13.3% [at 43.1 µM]
COc1cccc(Cn2c(Oc3ccccc3)nc3c2c(=O)n(C)c(=O)n3C)c1	4.73 µM (active)	
Cc1cc(NC2CCCCC2)nc(NCc2ccccc2)n1	16.8 µM (active)	
OC(CN1CCN(c2ccccn2)CC1)Cn1c2ccc(Cl)cc2c2cc(Cl)ccc21 (stereo not given)	2.99 µM (active)	
Cc1noc(C)c1-c1cc2cc(CN(C)C)oc2c(Nc2cccnc2)n1	12.2 µM (active)	
N=c1n(N)c2ccccc2n1CC(=O)c1ccc(Br)cc1		-21.2%
COc1ccc(CNc2ncnc3c2cnn3-c2ccc(C)c(C)c2)cc1		38.6%
COc1cccc(C(=O)N2CCCC(Cc3noc(-c4ccncc4)n3)C2)c1 (stereo not given)		8.6%
Cc1cccc(C(=O)NC2CCN(c3cnn(C)c(=O)c3)CC2)c1		35.1%
COc1ccc2c(c1)c(CN1CCCCCCN(C)C(=O)[C@@H]3CCC[C@@H]31)cn2C	15 µM (active)	
